ATXN viability = Viability Counterscreen for Primary qHTS for Inhibitors of ATXN expression. 400,000 tested, 0.49% active. AID 651635, 2014. S2 cells (HEK-293 line with an ATXN2-luciferase reporter) viability, CellTiter-Fluor protease fluorescence, 24 h. Potency, µM (top dose mostly 56.7 µM), hits mostly cytotoxic; also: nearly all actives have a fitted effect of over 40% in size
ALOX12 inh = Primary qHTS assay for inhibitors of human arachidonate 12S-lipoxygenase (ALOX12): Round 2; Polyunsaturated fatty acid lipoxygenase ALOX12 (Homo sapiens), P18054; 580,000 tested, 1.1% active; purified 12hLO, xylenol orange hydroperoxide absorbance; Potency, µM (top dose mostly 108 µM), for the others: at the top dose activity change, negative = inhibition, hits mostly inhibitors; also: % is scaled to controls: 0 for no effect and ±100 for the full control effect
Target sequence (P18054 whole entry, looked up): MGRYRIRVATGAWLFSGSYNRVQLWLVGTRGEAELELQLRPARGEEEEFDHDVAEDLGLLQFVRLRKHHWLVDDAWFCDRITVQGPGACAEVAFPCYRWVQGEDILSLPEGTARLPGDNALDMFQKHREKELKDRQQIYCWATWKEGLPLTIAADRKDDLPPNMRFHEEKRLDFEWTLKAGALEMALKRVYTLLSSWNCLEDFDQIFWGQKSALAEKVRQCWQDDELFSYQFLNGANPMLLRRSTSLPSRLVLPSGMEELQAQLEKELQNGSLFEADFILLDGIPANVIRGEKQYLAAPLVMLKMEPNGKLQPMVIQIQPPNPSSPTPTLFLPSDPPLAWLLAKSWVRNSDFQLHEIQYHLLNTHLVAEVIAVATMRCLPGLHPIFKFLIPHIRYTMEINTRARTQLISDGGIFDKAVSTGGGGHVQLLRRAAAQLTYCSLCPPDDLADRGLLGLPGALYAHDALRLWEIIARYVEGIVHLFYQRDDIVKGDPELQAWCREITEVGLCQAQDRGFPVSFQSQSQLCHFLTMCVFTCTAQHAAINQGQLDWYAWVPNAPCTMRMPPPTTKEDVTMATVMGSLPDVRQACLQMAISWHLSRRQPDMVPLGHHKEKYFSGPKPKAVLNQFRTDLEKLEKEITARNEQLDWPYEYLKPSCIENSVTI
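Purified human 12hLO at 150 nM in 25 mM Hepes, 0.01% Triton X-100, pH 7.0, preincubated 15 min at room temperature with compound. Reaction started with 40 uM arachidonic acid, 30 min at room temperature. Hydroperoxide measured by Fe-xylenol orange, 573/405 nm absorbance ratio.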
ATXN2 expr inh = Primary qHTS for Inhibitors of ATXN expression; 360,000 tested, 0.72% active; HEK-293 ATXN2-luciferase reporter, luminescence, 24 h; Potency, µM (titrated, usually from 57 µM), inactives show top-dose activity change, negative = inhibition, actives largely listed as inhibitors; also: % is scaled to controls: 0 for no effect and ±100 for the full control effect; nearly all actives have a fitted effect of over 55% in size
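qHTS (up to 57 uM final) was run with 24 h compound exposure of reporter cells at 37 °C. Each well was multiplexed: SteadyGlo luminescence measured ATXN2-luciferase expression after a fluorogenic Gly-Phe-AFC viability readout (25 uM final).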
HepG2 tox-1 = qHTS for Inhibitors of TGF-b: Cytotox Counterscreen. HepG2 CAGA-GFP viability, ATP luminescence, 18 h. Potency, µM (series often up to 46.1 µM), inactives show at the top dose activity change, negative = cytotoxicity, usual class: cytotoxic. 410,000 tested, 0.76% active
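CellTiter-Glo luminescence gave cytotoxicity after 18 hours at 37 degrees C. The cells were HepG2 CAGA-GFP in 1% FBS DMEM, stimulated with 500 pg/mL TGF-beta after compound addition. %Activity was normalised to no-cell wells (complete cell-killing) and DMSO (no toxicity), and curves were fitted and classified.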
TGFb inhibitor = qHTS for Inhibitors of TGF-b; AID 588855, 2011; HepG2 CAGA-GFP TGF-b/SMAD3 reporter, GFP fluorescence, 18 h; TGF-beta stimulated, 500 pg/mL final; 410,000 tested, 1.2% active; Potency, µM (titrated, usually from 46.1 µM), without a hit: at the highest dose activity, negative = inhibition, hits mostly inhibitors; also: % is scaled to controls: 0 for no effect and ±100 for the full control effect; nearly all actives have a fitted effect of over 65% in size
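Read-out: total well GFP (ex488/em500-530) summed from mean per-cell fluorescence. Cells: HEPG2 CAGA-GFP, 1% FBS DMEM, 18 h at 37 degrees C with 500 pg/mL final TGF-beta. Unstimulated wells served as the full-inhibition control; stimulated DMSO wells = 0%.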
TGFb CAGA inh = qHTS for Inhibitors of TGF-b: Confirmation of Cherry Picks; shares compounds with TGFb inhibitor; HepG2 CAGA-GFP TGF-b reporter, GFP fluorescence, 18 h; cells stimulated with TGF-beta, 500 pg/mL; Potency, µM (top dose mostly 46.1 µM), without a hit: top-dose activity, negative = inhibition, usual class: inhibitors; 1,600 tested, 63% active; also: % is scaled to controls: 0 for no effect and ±100 for the full control effect; nearly all actives have a fitted effect of over 65% in size
HepG2 tox-2 = qHTS for Inhibitors of TGF-b: Cytotox Counterscreen for Cherry Picks; shares compounds with TGFb inhibitor; HepG2 CAGA-GFP viability, ATP luminescence, 18 h; cells stimulated with TGF-beta, 500 pg/mL; Potency, µM (series often up to 46.1 µM), without a hit: top-dose activity, negative = cytotoxicity, hits mostly inhibitors; 1,600 tested, 27% active; AID 720535, 2013; also: % is scaled to controls: 0 for no effect and ±100 for the full control effect; nearly all actives have a fitted effect of over 70% in size
TGFb CCL64 inh = qHTS for Inhibitors of TGF-b: CCL64 Cells Orthogonal Assay for Cherry Picks. Potency, µM (titrated, usually from 46.1 µM), inactives show at the top dose activity, negative = inhibition, most hits filed as inhibitors. 1,600 tested, 41% active. shares compounds with TGFb inhibitor. AID 720536, 2013. CCL64 CAGA-GFP reporter, TGF-b stimulated, GFP fluorescence, 18 h; also: nearly all actives have a fitted effect of over 65% in size
COP TGFb inh = qHTS for Inhibitors of TGF-b: Hit Validation in HepG2 Cells using COP promoter; shares compounds with TGFb inhibitor; HepG2 COP-GFP TGF-b reporter, GFP fluorescence, 18 h; cells stimulated by added recombinant TGF-beta; Potency, µM (series often up to 46.1 µM), inactives show at the highest dose activity, negative = inhibition, hits mostly inhibitors; 1,600 tested, 3% active; AID 720537, 2013; also: nearly all actives have a fitted effect of over 70% in size
* = called active by the depositor; i = inactive; u = inconclusive; x = no result given. In the library only some 2.7% were active in any assay of this set; here they are far more common. Calls follow the shape of the dose curve; as a rule, active = well fitted curve in the direction sought with a large enough effect; inconclusive = small, poorly fitted or top-dose-only effect, or another doubt; inactive = no such curve, though single readings can be large; an effect the other way counts as inactive or inconclusive. Potency is read from the fitted curve at half-maximal effect.

SMILES	ATXN viability	ALOX12 inh	ATXN2 expr inh	HepG2 tox-1	TGFb inhibitor	TGFb CAGA inh	HepG2 tox-2	TGFb CCL64 inh	COP TGFb inh
COC(=O)C1=C(C(=O)OC)SC(=C(Cl)C(=S)Sc2ccccc2)S1	x	-6%	x	x	x	x	x	x	x
CC(C)(C)S(=O)(=O)/C(C#N)=N/Nc1ccc(Cl)cc1	u	u	u	-33%	u	13µM*	u	u	49%
O=C(Nc1ccccc1Cc1ccccc1)c1ccccc1NS(=O)(=O)c1ccc(Cl)s1	i	u	u	-25%	4.5µM*	5.8µM*	10µM*	9.2µM*	80%
Cc1cccc(N(Cc2cc(=O)[nH]c3ccccc23)C(=O)CCl)c1	u	u	x	-13%	-12%	x	x	x	x
Cc1c(Cc2ccccc2)c(=O)oc2cc(O)ccc12	i	3%	-7%	-50%	-15%	x	x	x	x
Cc1ccc(C2NC(=O)N(CC(=O)Nc3c(C)cccc3Cl)C3=C2C(=O)OC3)cc1 (centres undefined)	x	2%	x	x	x	x	x	x	x
CCn1c(CCCOc2ccc(Cl)cc2Cl)nnc1SCC(=O)Nc1cc(F)ccc1C	i	20%	1%	4%	13µM*	13µM*	u	-16%	-9%
C/C(CC(=O)Nc1ccc(Cl)c(C(F)(F)F)c1)=N\NC(=O)c1ccccc1O	i	-19%	-21%	-68%	16µM*	u	u	u	102%
Cc1ccc(-c2ccc(SCC(=O)Nc3ccc4c(c3)OCCO4)nn2)cc1	u	2%	34%	-21%	3.2µM*	21µM*	3%	8%	-6%
CC1CCCN(S(=O)(=O)c2ccc(S(=O)(=O)NC(C)c3cccs3)cc2)C1 (centres undefined)	i	u	-7%	-15%	u	u	-11%	3%	-4%
Cc1ccc(-c2noc(CSc3nnc4ccccn34)n2)cc1	x	-11%	x	x	x	x	x	x	x
Cc1oc2cc(Br)c(O)c(Br)c2c1-c1ccccc1	i	x	168%	-66%	10µM*	u	-17%	u	19%
CCCC1CCC(c2ccc(C(=O)Oc3ccc(C)nc3)cc2)CC1 (centres undefined)	x	4%	x	x	x	x	x	x	x
Cc1ccc(-c2ccc(/C=C(\C#N)c3ccccc3)o2)cc1	x	3%	x	x	x	x	x	x	x
Oc1ccccc1-c1nc2cnccn2c1Nc1ccc2c(c1)OCCO2	i	4%	-17%	-4%	u	u	-2%	u	0%
CC[C@]12c3[nH]c4cc(-c5ccco5)ccc4c3CCN1C(=O)[C@@H](CC(=O)NCC13CC4CC(CC(C4)C1)C3)C[C@@H]2C(=O)N1CCN(C(=O)c2ccco2)CC1	u	-13%	u	0%	13µM*	u	-20%	u	28%
COc1ccccc1CN[C@H]1Cc2ccc(cc2)Nc2cc(ccc2OC)C[C@H](C(=O)NCc2ccccc2)N(C)C1=O	x	1%	x	x	x	x	x	x	x
O=C(C(=Cc1ccc(F)cc1)C(=O)c1ccccc1)c1ccccc1	i	-1%	0%	-16%	8.9µM*	3.7µM*	u	13µM*	27%
O=C(N/N=C/c1cc(Cl)ccc1O)c1ccccc1Br	i	-28%	3.2µM*	-29%	u	u	u	u	-2%
Cc1ccc2nc3c(c(Nc4ccc5c(c4)OCCO5)c2c1)CCC3	u	-26%	-34%	-20%	3.5µM*	u	u	u	78%
O=C(COc1cccc(F)c1)N[C@@H](Cc1ccccc1)c1nc2ccccc2[nH]1	i	-13%	x	-28%	u	u	-10%	-13%	-12%
Cc1nc2c(o1)C(=O)c1ccccc1C2=Nc1ccccc1	x	0%	28µM*	1.4µM*	1.3µM*	3.7µM*	4.1µM*	5.8µM*	4.1µM*

Screening results as filed in PubChem BioAssay.
